# Hits are enriched below; roughly 18% of the tested compounds scored in any of these assays.
# IL-1B inflam inh – inhibitors of inflammasome signaling (IL-1 beta secretion); THP-1 LPS/ATP IL-1B secretion, AlphaLISA, 16 h; active compounds read low; 4.7% of 360,000 active; activity change, % at 57.5 µM; in the data active means activity change below about -50%; inconclusive means mostly about -30% to -49%
#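 THP-1 cells pretreated 1 hr with compounds (up to 57.5 uM final), then stimulated with LPS (250 ng/mL final) plus ATP (1.25 mM final); secreted IL-1B measured by AlphaLISA after 16 hr, decreased signal indicating inhibition.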
# TGFb SMAD3 inh – TGF-b pathway inhibition. HepG2 CAGA-GFP TGF-b/SMAD3 reporter, GFP fluorescence, 18 h; TGF-beta stimulated, 500 pg/mL final. Potency, µM (top dose mostly 46.1 µM), most hits filed as inhibitors. 1.2% of 410,000 active. AID 588855; further: nearly all actives have a fitted effect of over 65% in size
#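 HEPG2 CAGA-GFP cells (1000/well, DMEM with 1% FBS) were pre-incubated 2 h at 37 degrees C, given compound by pin tool, then stimulated with TGF-beta at 500 pg/mL final for 18 h before per-cell GFP fluorescence imaging.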
# TDP1 block – inhibitors of human tyrosyl-DNA phosphodiesterase TDP1 | Q9NUW8 | recombinant TDP1, AlphaScreen DNA substrate cleavage | Potency, µM (doses to about 130 µM), most hits filed as inhibitors | 0.28% of 350,000 active | AID 485290; further: nearly all actives have a fitted effect of over 40% in size
# Target sequence (Q9NUW8 whole entry, looked up): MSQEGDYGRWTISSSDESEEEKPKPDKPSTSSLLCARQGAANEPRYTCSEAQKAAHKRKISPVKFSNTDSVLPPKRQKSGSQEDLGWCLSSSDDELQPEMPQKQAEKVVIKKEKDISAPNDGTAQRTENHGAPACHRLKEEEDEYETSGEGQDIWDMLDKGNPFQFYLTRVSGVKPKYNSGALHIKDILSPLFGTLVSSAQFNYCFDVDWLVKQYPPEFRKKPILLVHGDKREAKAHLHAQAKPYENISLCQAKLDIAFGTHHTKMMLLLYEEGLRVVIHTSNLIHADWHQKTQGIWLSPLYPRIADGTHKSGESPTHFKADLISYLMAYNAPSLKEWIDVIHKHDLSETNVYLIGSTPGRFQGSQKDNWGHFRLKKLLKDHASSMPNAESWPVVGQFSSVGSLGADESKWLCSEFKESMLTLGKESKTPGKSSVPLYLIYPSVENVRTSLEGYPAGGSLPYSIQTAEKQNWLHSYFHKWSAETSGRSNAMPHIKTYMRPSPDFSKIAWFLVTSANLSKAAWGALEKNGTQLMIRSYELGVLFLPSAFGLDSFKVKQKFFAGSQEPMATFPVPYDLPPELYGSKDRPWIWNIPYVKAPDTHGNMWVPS
#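 Enzyme-compound mixtures sat 15 min at room temperature, followed by a 5 min reaction with 15 nM final substrate and 10 min with AlphaScreen beads. Recombinant human Tdp1 was used at 1 nM final.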
# DT40 TDP1 no CPT – qHTS for Inhibitors of human tyrosyl-DNA phosphodiesterase 1 (TDP1): qHTS in cells in absence of CPT. DT40 Tdp1-/- hTDP1 cells, no CPT, ATP luminescence, 48 h. AID 686978, 2013. Potency, µM (doses to about 46.2 µM), hits mostly inhibitors. 15% of 420,000 active; further: nearly all actives have a fitted effect of over 55% in size
#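 Cells were dispensed at 400 per well, compounds added by pin tool, plates incubated ≥48 hr at 37 °C, then CellTiter-Glo added for 30 min at room temperature before luminescence reading. Line: DT40 Tdp1-/- complemented with hTDP1; camptothecin omitted.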
# DT40 TDP1 CPT – growth inhibition of DT40 Tdp1-/-;hTDP1 cells with camptothecin (screen for TDP1 inhibitors) | chicken DT40 Tdp1-/-;hTDP1 cells + 20 nM CPT, ATP luminescence, 48 h | Potency, µM (top dose mostly 46.2 µM), actives largely listed as inhibitors | 12% of 420,000 active | AID 686979; further: nearly all actives have a fitted effect of over 55% in size
#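 Chicken DT40 Tdp1-/- cells complemented with human TDP1, 400 cells/well, exposed to compounds plus 20 nM camptothecin for at least 48 h at 37 C; viability read as ATP content by CellTiter-Glo luminescence.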
# HepG2 tox – HepG2 cytotoxicity, counter-screen for TGF-b inhibitors; HepG2 CAGA-GFP viability, ATP luminescence, 18 h; Potency, µM (highest dose often 46.1 µM), actives largely listed as cytotoxic; 0.76% of 410,000 active
#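 HepG2 CAGA-GFP cells (1000/well, DMEM with 1% FBS) received compound, then TGF-beta at 500 pg/mL final, and were incubated 18 hours at 37 degrees C. Viability was read by CellTiter-Glo luminescence. Media-only wells were set as complete cell-killing and DMSO as no toxicity.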
# Numbers stand for hits; n = inactive; u = inconclusive; x = no result given; ! = a repeat was not active; [ ] = dose if it differs, or a comment. Unless noted, the call rests on the fitted dose curve; in most records, active means well fitted curve in the direction sought with a large enough effect; inconclusive means small, poorly fitted or top-dose-only effect, or another doubt; inactive means no such curve, though single readings can be large; an effect the other way counts as inactive or inconclusive.
SMILES,IL-1B inflam inh,TGFb SMAD3 inh,TDP1 block,DT40 TDP1 no CPT,DT40 TDP1 CPT,HepG2 tox
CCC(C)C(NC(=O)OC(C)(C)C)C(=O)NC1COC2CC(n3cc(F)c(=O)[nH]c3=O)OC12 (configuration not stated),x,n,n,x,x,n
CCC(=O)N1CCCC(C)(C(=O)Nc2ccc(C)c(C)c2)C1 (configuration not stated),n,n,x,n,n,n
O=C(CCSCc1ccccc1F)NCCc1ccccc1,n,n,n,n,n,n
Cc1ccc(C[n+]2cccc(-c3ccccc3)c2)c(C)c1,-58.1,u,n,0.731µM,1.16µM,n
CCOC(=O)/C(=N\Nc1ccc(C(C)=O)cc1)c1csc(Nc2ccccc2)n1,n,n,n,10.3µM,u,n
C/C(N)=C(/C#N)C(=O)CSc1nc2ccccc2c(=O)n1CCCOC(C)C,u,n,n,23µM,u,n
CCOC(=O)C1CCN(C2=C(NS(=O)(=O)c3ccc(Br)cc3)C(=O)c3ccccc3C2=O)CC1,n,17.8µM,n,u,u,n
CC(=O)c1c(C)oc2ccc(NS(=O)(=O)c3cccs3)cc12,n,n,n,u,u,n
O=C(NC1CCCCC1)C(c1ccc(F)cc1)N(Cc1ccco1)C(=O)CN1C(=O)c2ccccc2S1(=O)=O (configuration not stated),n,n,n,18µM,u,n
Cc1oc2cc3oc(=O)c(CCC(=O)NCCCn4ccnc4)c(C)c3cc2c1C,-52,u,x,23µM,u,n
Clc1nc(NCC2CCCO2)c2[nH]cnc2n1 (configuration not stated),x,n,n,n,n,n
Cc1cc(S(=O)(=O)N2CCOCC2)ccc1F,n,n,n,n,n,n
OC(c1ccc(F)c(F)c1)c1nc(-c2cccc(F)c2)cs1 (configuration not stated),n,n,x,u,14.6µM,n
CNC(=S)N(CCc1c(C)[nH]c2ccc(OC)cc12)Cc1ccco1,n,n,x,u,n,n
CCN(CC(=O)Nc1ccccc1C(F)(F)F)C(=O)CCc1ccccc1,n,n,x,n,n,n
COc1ccc(-c2cn[nH]c2-c2ccc(OC)cc2O)cc1,-84,u,x,u,u,n
Cc1nnc2n1N=CC=C(c1ccccc1)S2,-91,u,n,5.2µM,8.2µM,n
CC(=O)/C=C/c1ccc2ccccc2n1,-120,u,n,2.6µM,5.2µM,20µM
C/C(=N\NC(=O)CNC(=O)c1ccccc1F)c1ccco1,n,n,n,n,n,n
COc1ccc(-c2sc3ccc(N4CCOCC4)cc3c2-c2ccc(O)cc2)cc1,n,u,n,u,u,n
O=C(NCc1ccccc1Cl)c1ccc2c(c1)NC(=O)C(CS(=O)(=O)Cc1ccc(Cl)cc1)N2 (configuration not stated),x,n,n,u,u,n
COc1ccc(OC)c(NC(=O)C2CCCN(S(=O)(=O)c3c(C)noc3C)C2)c1 (configuration not stated),n,n,n,u,n,n
CCc1ccc(NC(=O)C2CCC(CNS(=O)(=O)c3ccc4c(c3)CC(C)N4C(C)=O)CC2)cc1 (configuration not stated),x,n,n,7.3µM,21µM,n
OC[C@H]1O[C@@H](c2nc(-c3ccccc3Br)no2)[C@H](O)[C@@H]1O,n,n,x,6.5µM,0.52µM,n
CCOC(=O)CCc1c(C)nc2c(c(C)nn2-c2ccccc2)c1C,n,n,x,n,u,n
SMILES,IL-1B inflam inh,TGFb SMAD3 inh,TDP1 block,DT40 TDP1 no CPT,DT40 TDP1 CPT,HepG2 tox
Cc1onc(-c2c(F)cccc2Cl)c1C(=O)OCC(=O)NCc1ccccc1,n,n,n,u,u,n
O=S(=O)(c1cccc(NC(=S)N2CCN(c3ccccc3)CC2)c1)C(F)F,n,u,n,16µM,13µM,n
CC1=C(C(=O)N(C(C)C)C(C)C)CC(CC(=O)NCCCN(C)C)C(=O)N1Cc1ccc(F)cc1 (configuration not stated),n,n,x,n,n,n
Cn1c2ccccc2c(=O)c2cc(NCCCN3CCOCC3)ccc21,u,u,n,u,u,n
Cc1cc(Nc2ccccc2)n(-c2nc3ccccc3[nH]2)n1,u,u,n,u,u,n
COc1ccc(CNC(=O)c2ccc3c(c2)N(Cc2ccccc2)CCS3)cc1,x,n,n,14.6µM,u,n
CCOC(=O)c1ccccc1NC(=O)c1cc2sccc2n1C,n,n,n,n,n,n
NCCCCCCNS(=O)(=O)c1cccc2ccccc12,x,n,n,14µM,16µM,n
CC(Nc1nc(-c2ccc(F)cc2)cs1)c1nc2cc(Cl)c(Cl)cc2n1CCOCCO (configuration not stated),n,u,x,21µM,23µM,n
CCOC(=O)c1sc2nc(C)nc(NCc3ccccc3OC)c2c1C,n,n,x,u,23µM,n
COC(=O)c1ccc(CNC(=O)C2CCC(=O)N(C3CCCCCC3)C2)cc1 (configuration not stated),n,n,n,n,n,n
CCOc1ccccc1C(=O)N(CN1CCCC1=O)c1ccc(C)c(Cl)c1,n,n,n,3.7µM,3.7µM,n
O=C(NCCCN1CCN(c2ccccc2)CC1)c1ccc2nc(Cc3ccccc3)oc2c1,x,u,n,8.2µM,11.6µM,n
CCCCOc1ccc(CNC(=O)c2ccc(NC(=O)N3CCSc4ncccc43)cc2)cc1,x,n,n,u,u,n
CC(=O)Nc1ccc2nc(SCC(=O)Nc3ccc(N4CCOCC4)c(Cl)c3)sc2c1,n,n,n,u,u,n
CCOC(=O)c1noc2ncnc(N3CCN(c4cccc(C(F)(F)F)c4)CC3)c12,x,u,n,13µM,16µM,n
BrC/C=C/CBr,x,x,n,x,x,x
CCN(CC)C(=O)CSc1nc2c(sc(=S)n2-c2ccccc2)c(=O)n1-c1ccc(OC)c(OC)c1,u,n,x,n,n,n
CCn1c(C(=O)NCc2cccc(Br)c2)cc2oc3ccccc3c21,x,x,n,14.6µM,u,n
O=C1OC[C@H]2CCCN2C(=O)[C@@H](CC(=O)N(CCO)Cc2ccccc2)C/C=C\CC[C@@H]1Cc1ccc(F)cc1,n,n,n,20.6µM,18.4µM,n
COc1cc(NS(=O)(=O)c2cc3c(cc2C)N(C)CCO3)cc(OC)c1OC,x,n,n,14.6µM,20.6µM,n
Cc1cc(/C=C2\SC(=S)N(Cc3ccco3)C2=O)c(C)n1-c1ccccc1,n,n,n,u,u,n
COc1cc(OC)nc(Oc2ccccc2C(=O)Oc2ccccc2Cl)n1,n,n,n,n,n,n
C=CCNC(=O)c1onc(CCl)c1C(=O)OC,n,n,n,u,23µM,n
Cc1ccc2c(CC(=O)Nc3c(C(=O)c4ccc(F)cc4)oc4ccccc34)coc2c1C,x,n,n,n,n,n
CCOc1ncccc1C(=O)OCC(=O)NCCc1ccc(S(N)(=O)=O)cc1,n,n,n,n,n,n
